Rows were chosen to be rich in hits. Some 9% of all compounds tested hit in one or more screens of this group.
G9a inh: blocks human histone lysine methyltransferase G9a. Q96KQ7. G9a H3K9 monomethylation, AlphaScreen, 2 h. Potency, µM (series often up to 102 µM), hits mostly inhibitors. actives 8.8% (n = 350,000). AID 504332; further: nearly all actives have a fitted effect of over 75% in size
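Signal arises when biotinylated H3K9 peptide, once monomethylated, bridges streptavidin donor and antibody-captured acceptor beads. Enzyme at 20 nM was preincubated 15 min with test compounds; peptide 500 nM and SAM 20 uM then reacted for 2 h.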
PLK1 PBD block: inhibitors of human PLK1 polo-box domain binding; Plk1 PBD binding of FITC phosphopeptide, fluorescence polarization; actives 2.8% (n = 360,000); Potency, µM, most hits filed as inhibitors; further: series mostly up to about 57 µM; nearly all actives have a fitted effect of over 65% in size
12-LOX inh: inhibitors of human 12S-lipoxygenase ALOX12; P18054; purified 12hLO, xylenol orange hydroperoxide absorbance; Potency, µM (top dose mostly 108 µM), hits mostly inhibitors; actives 1.1% (n = 580,000); AID 1671190
Target sequence (P18054 whole entry, looked up): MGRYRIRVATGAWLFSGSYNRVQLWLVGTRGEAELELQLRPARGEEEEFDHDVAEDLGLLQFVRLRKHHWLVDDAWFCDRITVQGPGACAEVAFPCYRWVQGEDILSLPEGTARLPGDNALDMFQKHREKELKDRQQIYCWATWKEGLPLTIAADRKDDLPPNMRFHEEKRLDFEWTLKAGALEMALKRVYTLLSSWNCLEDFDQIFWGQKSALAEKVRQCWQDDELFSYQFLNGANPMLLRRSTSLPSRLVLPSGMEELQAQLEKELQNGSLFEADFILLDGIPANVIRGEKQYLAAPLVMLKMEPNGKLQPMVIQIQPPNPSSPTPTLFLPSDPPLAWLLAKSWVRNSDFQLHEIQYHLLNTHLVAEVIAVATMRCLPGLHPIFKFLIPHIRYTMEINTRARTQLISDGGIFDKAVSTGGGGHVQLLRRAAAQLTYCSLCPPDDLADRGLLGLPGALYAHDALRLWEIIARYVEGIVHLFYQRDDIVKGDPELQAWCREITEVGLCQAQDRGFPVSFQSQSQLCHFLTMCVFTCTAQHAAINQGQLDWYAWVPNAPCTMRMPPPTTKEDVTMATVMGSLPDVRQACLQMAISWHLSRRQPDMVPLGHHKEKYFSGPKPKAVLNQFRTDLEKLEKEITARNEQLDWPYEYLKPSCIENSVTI
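Purified human 12hLO at 150 nM in 25 mM Hepes, 0.01% Triton X-100, pH 7.0, preincubated 15 min at room temperature with compound. Reaction started with 40 uM arachidonic acid, 30 min at room temperature. Hydroperoxide measured by Fe-xylenol orange, 573/405 nm absorbance ratio.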
HP1b chromo inh: HP1-beta chromodomain-methylated histone interaction inhibition. AlphaScreen HP1-beta / biotin-H3K9me3 peptide binding. P83916. AID 540317. Potency, µM (top dose mostly 114 µM), actives largely listed as inhibitors. actives 0.56% (n = 390,000); further: nearly all actives have a fitted effect of over 70% in size
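Compound inhibition of the preformed complex between 50 nM HP1-beta and 50 nM biotinylated H3K9me3 peptide was read by AlphaScreen. Buffer was PBS pH 7.4 with 0.01% Tween-20. Incubations ran 30 min at room temperature, with 10 ug/mL donor/acceptor beads.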
BAZ2B block: blocks human BAZ2B; AlphaScreen BAZ2B-H3K14Ac peptide displacement; Potency, µM (titrated, usually from 114 µM), hits mostly inhibitors; Q9UIF8; actives 4.4% (n = 360,000); further: nearly all actives have a fitted effect of over 60% in size
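BAZ2B 50 nM plus b-H3(5-23)K14Ac 50 nM, PBS pH 7.4/0.01% Tween-20, 30 min RT; compound added (max 110 uM), 30 min RT; streptavidin donor/Ni-chelate acceptor beads 10 ug/mL final, 20 min dark; AlphaScreen read.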
JMJD2A Tudor: blocks the human JMJD2A Tudor domain. O75164. AlphaScreen JMJD2A-Tudor / H3K4me3 peptide binding. Potency, µM (titrated, usually from 114 µM), hits mostly inhibitors. actives 4.4% (n = 390,000). AID 504339; further: nearly all actives have a fitted effect of over 50% in size
A number is an active result; 0 = inactive; ? = inconclusive; - = no result given; ! = a repeat was not active; [ ] = another dose, or the depositor's remark. The call rests on the fitted dose curve; in most records, active means well fitted curve in the direction sought with a large enough effect; inconclusive means small, poorly fitted or top-dose-only effect, or another doubt; inactive means no such curve, though single readings can be large; an effect the other way counts as inactive or inconclusive.

SMILES	G9a inh	PLK1 PBD block	12-LOX inh	HP1b chromo inh	BAZ2B block	JMJD2A Tudor
Cc1cc(CNCCN(C)C)c(C)n1-c1cc(S(=O)(=O)N2CCOCC2)ccc1N1CCCC1	-	0	0	0	-	8.9µM
O=[N+]([O-])c1cccc(-c2nnc3n2CCCCC3)c1	0	0	0	0	0	0
COc1ccc([C@H]2Cc3cc(O)cc(O)c3C(=O)O2)cc1O	-	0	22µM	0	-	0
CC(C)(C)OC(=O)NC(CC(=O)OCc1ccccc1)C(=O)O (centres undefined)	0	0	0	0	0	0
COc1ccc(-c2nsc3c(SCc4ccccc4)ncnc23)cc1	0	0	0	0	0	0
CNC(=O)c1csc(-c2cccs2)n1	0	0	0	0	0	0
CC(C)(C)n1nc2c(c1NC(=O)Cc1ccc(F)cc1)CSC2	45µM	0	?	0	0	0
Cc1nc(CCNC(=O)CC2C(=O)NCCN2Cc2ccccc2)sc1C (centres undefined)	-	0	0	0	0	0
O=C(Cc1ccccc1)Nc1ccc(N2CCCCC2)cc1	28.2µM	0	0	0	0	0
CCc1ccccc1NC(=O)CSc1ncc(S(=O)(=O)c2ccccc2)c(=O)[nH]1	0	-	0	0	0	0
CN(Cc1ccccc1)c1nc2c(c(=O)[nH]c(=O)n2C)n1C	0	0	0	0	0	0
CCOc1ccc(/C(C)=N/NC(=O)Cn2nc([N+](=O)[O-])cc2C)cc1	-	0	0	0	0	0
CCC(=O)Nc1sc2c(c1C(N)=O)CCC2	0	0	0	0	0	0
CCN1C(=NCCOC)N[C@@H](CCc2ccccc2)[C@H](C(=O)OC)[C@H]1C	0[12.7 µM]	0	?	0	0	40µM
CCc1cc2cc(C)ccc2nc1SCC(=O)N1CC(=O)Nc2ccccc21	0	0	0	0	0	0
Cc1ccc(NC(=O)CC(C)(C)CC(=O)O)cc1	-	-	0	-	-	-
O=C(C(c1ccccc1)c1ccccc1)N1CCN(C/C=C/c2ccccc2)CC1	-	-	0	-	-	-
O=C(O)CCCn1cc(NC(=O)COc2ccccc2F)cn1	0	0	0	0	0	79µM!
CC1(C)CC(=O)c2c(oc3cc(O)c(O)cc23)C1	3.5µM	0	?	0	0	14µM
Fc1ccc(Nc2c(-c3c[nH]c4ccccc34)nc3ccccn23)cc1	?	-	?	?	?	35µM
NC(=O)C(c1ccccc1)c1ccccc1	-	-	0	-	-	-
CCCCN(C)Cc1c(C(=O)N2CCc3ccccc3C2)nc2ccc(Cl)cn12	0[0.501 µM]	0	0	0	?	0
O=[N+]([O-])c1ccc(-c2nnc(-c3ccccc3)c(N3CCOCC3)n2)cc1	0[12.7 µM]	0	0	0	0	0
CC1(COc2ccccc2)COc2ccc(C(=O)NCCc3ccccc3)cc2N1 (centres undefined)	-	-	0	-	-	-
Cc1ccc(-n2c(C)cc(/C=N/NC(N)=S)c2C)cc1	?	0	44.7µM	0	?	?
SMILES	G9a inh	PLK1 PBD block	12-LOX inh	HP1b chromo inh	BAZ2B block	JMJD2A Tudor
Cc1c(O)ccc(C(=O)CN2CCN(c3ccccc3F)CC2)c1O	?	0	-	0	?	0
Cc1ccc(CNC(=O)C(=O)Nc2nccs2)cc1	17.8µM	0	0	0	?	0
COc1ccc(N2CCN(c3cc(C)c4ccc(O)cc4n3)CC2)cc1	?	0	?	0	45µM	?
CC(C)CCN1C(=O)c2ccc(C(=O)Nc3ccc(Br)cc3C(=O)O)cc2C1=O	-	?	?	0	45µM	56µM
CCOc1ccc(N2C(=O)CC(/C=C3/N(C)c4ccccc4C3(C)C)C2=O)cc1 (centres undefined)	14.1µM	0	0	0	?	?
Cc1ccc(OCCNC(=O)/C=C/c2ccco2)cc1C	-	0	0	0	0	0
CCC(C)(C)n1nnnc1C(c1cc2cc(OC)c(OC)cc2[nH]c1=O)N1CCc2ccccc21 (centres undefined)	44.7µM	0	0	0	0	?
C/C(=N\NC(=O)c1nnn(-c2nonc2N)c1-c1ccc2c(c1)OCO2)c1ccccc1	0[0.0925 µM]	0	0	0	0	0
COc1ccc(OCC(=O)Nc2ccccc2N2CCCCC2)cc1	-	0	0	0	0	0
COc1cc(/C=C2/SC(=O)NC2=O)ccc1OC(=O)c1ccco1	0	0	0	0	0	0
O=[N+]([O-])c1ccc(Sc2ccccc2)nc1	0	0	0	0	0	?
Cc1cc(C)n(Cc2ccc(Cl)cc2Cl)c(=O)c1S(=O)(=O)c1ccccc1	0	0	0	0	0	0
O=[N+]([O-])c1cccnc1Oc1cc(Cl)c(Cl)cc1Cl	-	17µM	0	-	-	-
O=C(Cc1ccc(Cl)cc1)Nc1ccc(C(=O)N2CCCCC2)cc1	0	0	0	0	0	0
Fc1cccc(Cl)c1C1Nc2cccc3cccc(c23)N1	-	0	?	0	32µM	?
CC(C)(Oc1ccc(Br)cc1)C(=O)N1CCc2ccccc21	0[2.33 µM]	0	0	0	0	0
c1ccc(C2NCCn3cccc32)cc1 (centres undefined)	50.1µM	0	?	0	?	?
CC1(C)Cc2c(sc3ncn4nc(CCC(=O)O)c(=O)nc4c23)CO1	0	0	?	0	0	0
COc1ccccc1C(=O)C1CCCN(C(=O)c2ccc(Cl)cc2)C1 (centres undefined)	-	0	0	-	-	-
COc1cc2nc(CN3CCN(C(C)=O)CC3)[nH]c(=O)c2cc1OC	0	0	0	0	0	0
Cc1c(C)n(-c2ccc(Cl)cc2)c2ncn(CC(=O)NC(C)c3ccccc3)c(=O)c12 (centres undefined)	-	-	25µM	-	-	-
O=C(CSc1n[nH]c(-c2ccncc2)n1)c1cccc([N+](=O)[O-])c1	22µM	0	0	0	0	0
CCC1Sc2ccccc2N(CC(=O)NC2CCCC2)C1=O (centres undefined)	0	0	0	0	0	0
O=S(=O)(c1cccc(-c2csc(N/N=C/c3ccco3)n2)c1)N1CCOCC1	45µM	0	0	0	?	?
O=C(O)c1ccc(NC(=O)c2cccc(N3C(=O)C4C5CCC(C5)C4C3=O)c2)cc1 (centres undefined)	0	0	0	0	0	0
CCCn1nnnc1NCc1c(F)cccc1Cl	0	8.44µM	0	0	0	?
COc1cc(/C=C/C(=O)c2cccc(O)c2)cc(Cl)c1O	-	-	25.1µM	-	-	-
COC(=O)c1[nH]c(C)c(/C(O)=C2\C(=O)C(=O)N(CCN3CCOCC3)C2c2cccnc2)c1C (centres undefined)	?	0	0	0	0	22µM
Nc1nc(Nc2cccc(F)c2)nc2ccccc12	56.2µM	0	?	0	?	0
O=C(O)Cc1ccc(S(=O)(=O)Cc2ccccc2)cc1	-	-	1µM	-	-	-

Bioassay records: PubChem BioAssay, National Center for Advancing Translational Sciences (NCATS)
